SRC1 TRFRET art – TR-FRET detection interference compounds, primary screen, artefact control for PPARgamma SRC-1 recruitment agonists, biochemical, TR-FRET emission ratio | TR-FRET detection artefact counter-screen; hits give high values | 99,000 tested, 0.34% active | AID 1051, 2008 | TR-FRET ratio at 8 µM; in the data active = TR-FRET ratio above about 2300
PPARg SRC2 recr – agonists of PPARg-SRC-2 recruitment, primary screen, biochemical, HTS; 200,000 tested, 0.34% active; Peroxisome proliferator-activated receptor gamma (Homo sapiens), P37231; PPARgamma LBD-SRC-2 recruitment; activation, % at 8 µM;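 also: 0% = vehicle and 100% = reference agonist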
Target sequence (P37231 whole entry, looked up, the tested form may be a part): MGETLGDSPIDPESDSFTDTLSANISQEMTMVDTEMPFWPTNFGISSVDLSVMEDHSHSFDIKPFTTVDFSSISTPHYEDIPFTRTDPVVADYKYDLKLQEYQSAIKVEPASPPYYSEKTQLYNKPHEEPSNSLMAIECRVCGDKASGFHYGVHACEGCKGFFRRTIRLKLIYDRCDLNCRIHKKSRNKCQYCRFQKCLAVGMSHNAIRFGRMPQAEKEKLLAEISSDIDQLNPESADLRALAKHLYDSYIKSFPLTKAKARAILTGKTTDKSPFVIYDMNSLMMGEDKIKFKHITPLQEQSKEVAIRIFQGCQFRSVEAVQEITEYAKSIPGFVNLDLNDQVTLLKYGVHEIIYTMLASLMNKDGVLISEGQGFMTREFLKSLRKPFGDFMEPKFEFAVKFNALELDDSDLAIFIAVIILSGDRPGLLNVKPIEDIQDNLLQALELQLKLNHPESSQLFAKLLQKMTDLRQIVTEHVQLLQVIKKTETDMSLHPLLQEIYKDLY
PPARg SRC-3 ag – PPARgamma agonists recruiting SRC-3 coactivator, primary screen, biochemical. Peroxisome proliferator-activated receptor gamma (Homo sapiens), P37231. biochemical PPARgamma/SRC-3 coactivator recruitment assay. activation, % at 8 µM. 200,000 tested, 0.26% active; in the data active = activation above about 23%;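 also: 0% = DMSO and 100% = reference agonist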
SRC3 TRFRET art – TR-FRET detection interference compounds, artefact control for PPARgamma SRC-3 recruitment agonists, biochemical, TR-FRET ratio | TR-FRET artefact counter-screen, PPARgamma/SRC-3 format; hits give high values | TR-FRET ratio at 8 µM | 99,000 tested, 0.39% active; in the data active = TR-FRET ratio above about 2000
PPARg SRC1 recr – PPARgamma agonists recruiting SRC-1 coactivator, primary screen, biochemical | AID 631, 2007 | activation, % at 8 µM | 200,000 tested, 0.41% active | Peroxisome proliferator-activated receptor gamma (Homo sapiens), P37231 | PPARgamma-SRC-1 coactivator recruitment biochemical assay; in the data active = activation above about 19%;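 also: 0% = DMSO and 100% = reference agonist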
TR-FRET SRC-2 ct – TR-FRET signal artefacts, primary screen, artefact control for PPARgamma SRC-2 agonist project, biochemical; 200,000 tested, 0.4% active; TR-FRET ratio at 8 µM; TR-FRET artefact counter-screen; hits give high values; in the data active = TR-FRET ratio above about 2000
PPARg SRC2 ag – agonists of PPARgamma SRC-2 coactivator recruitment, confirmation, biochemical, HTS. shares compounds with PPARg SRC-3 ag. biochemical SRC-2 recruitment by PPARgamma. activation, % at 8 µM. 790 tested, 52% active. AID 1297, 2008;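 also: 0% = vehicle alone and 100% = reference agonist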
PPARg SRC1 ag – PPARgamma agonists recruiting SRC-1 coactivator, confirmation, biochemical; shares compounds with PPARg SRC-3 ag; PPARgamma–SRC-1 coactivator recruitment biochemical assay; activation, % at 8 µM; 790 tested, 43% active; AID 1300, 2008; in the data active = activation above about 20%;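 also: 0% = vehicle wells and 100% = reference agonist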
PPARg SRC3 conf – PPARgamma-driven SRC-3 coactivator recruitment agonists, confirmation, biochemical; shares compounds with PPARg SRC-3 ag; biochemical PPARgamma-SRC-3 coactivator recruitment, agonist mode; activation, % at 8 µM; 790 tested, 29% active; AID 1301, 2008; in the data active = activation above about 24%;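 also: 0% = vehicle wells and 100% = reference agonist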
* marks the source's active call; other numbers are inactive results; / = no result given. Shown are actives, neighbours in structure and some others; about 0.9% of the full set was active somewhere. Rule as the data show it, unless noted: active = activation above about 22%; inactive = the rest.

SMILES	SRC1 TRFRET art	PPARg SRC2 recr	PPARg SRC-3 ag	SRC3 TRFRET art	PPARg SRC1 recr	TR-FRET SRC-2 ct	PPARg SRC2 ag	PPARg SRC1 ag	PPARg SRC3 conf
COc1ccc(N2CCN(C(=O)c3ccc(Cn4c(=S)[nH]c5ccc(N6CCOCC6)cc5c4=O)cc3)CC2)cc1	1727	0	8	1821	4	1719	/	/	/
CCN(CC)S(=O)(=O)c1ccc(C(=O)NCc2ccc3c(c2)cc(C)n3C)cc1	/	75*	49*	/	26*	4972*	158*	120*	102*
Cn1c(N=Nc2ccc(N3CCOCC3)cc2)[n+](C)c2ccccc21	2668*	53*	39*	2227*	43*	2551*	22	18	17
COCc1cc(C)nc2sc3c(=O)oc(C)nc3c12	/	13	3	/	20*	1809	7	2	1
c1ccc(Cn2ccc(-c3cnc(-c4ccccc4)s3)n2)cc1	/	4	1	/	9	1529	/	/	/
O=S(=O)(NCc1ccccc1F)NCc1ccccc1F	1882	4	3	1445	6	1499	/	/	/
COC(=O)C1CC(O)CN1C(=O)Nc1ccccc1 (configuration not stated)	1637	1	0	1372	4	1364	/	/	/
N#Cc1cc(O)c(-n2nnc3ccccc32)cc1C#N	1742	26*	0	1347	-4	1747	/	/	/
CN(C)c1ccc(N/C=C/C(=O)c2ccco2)cc1	/	24*	15	/	5	1727	10	9	7
Cc1c(C(=O)/C=C/c2cccs2)oc2ccc(F)cc12	/	14	24	/	28*	2116*	11	9	7
COc1ccc(N(CC(=O)NCCSC2CCCCC2)S(C)(=O)=O)c(OC)c1	/	10	3	/	-6	1531	/	/	/
CN1/C(=C\C(=O)c2ccco2)C(C)(C)c2ccccc21	/	19	26*	/	5	1942	19	11	13
Cc1nc2ccc3nc(NC(=O)c4ccc5c(c4)OCCO5)sc3c2s1	/	17	157*	/	117*	2067*	92*	71*	58*
Cc1ccc2nc(N3CCN(S(=O)(=O)c4ccc(C)c(Cl)c4)CC3)c(C#N)cc2c1	/	6	29*	/	22*	1637	9	6	4
COc1ccc2c(c1)oc(=O)c1c3ccccc3[nH]c21	4961*	56*	41*	3944*	48*	3710*	44*	33*	27*
Cc1ccc(/C=C(\C#N)c2nn(-c3ccccc3)c(N)c2C#N)cc1	1776	-3	-4	1337	-4	1725	/	/	/
CC1=NNC(=O)C1CCC(=O)N/N=C(\C)c1ccccc1 (configuration not stated)	1740	-1	2	1476	0	1390	/	/	/
CCSc1nc(N)c2c3c(sc2n1)CCC3	/	28*	32*	/	18	2185*	20	13	13
COc1cc2cc3c(N)c(C(=O)NCc4ccco4)sc3nc2cc1OC	/	14	23	/	21*	1949	2	2	3
CCOc1ccc(NC(=S)C(C#N)=C2N(C)c3ccccc3N2C)cc1	1817	18	0	1702	23*	1563	0	-1	3
[O-][N+]1=c2ccc(Nc3ccccc3)cc2=NC12CCCCC2	/	16	28*	/	24*	1710	22*	13	10
COc1ccc(C[C@@H]2CN3C(=NC[C@@H]3C)N2CCNC(=O)c2ccc(C)c(Br)c2)cc1	1844	4	-1	1647	20	1556	/	/	/
